Screening data (PubChem)
A selection: hits, their analogues and other compounds. The true share with any hit is near 2.3%.
MIN6 prolif – inducers of MIN6 beta-cell proliferation, primary screen, ATP luminescence, uHTS. MIN6 cells proliferation, ATPlite luminescence, 48 h; cells starved in 0.2% serum; 100% = growth in 10% serum. proliferation, % at 10 µM. hit rate 0.29% among 330,000. AID 2380, 2010;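 active = compounds whose signal lies at least 3.5 SD above the mean of all wells on their plate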;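 also: 0% = DMSO-treated cells in low-serum medium and 100% = 10% serum control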
FAS TE block – FAS thioesterase domain inhibitors, primary screen, biochemical, fluorescence intensity, uHTS. recombinant FAS-TE, OMFH fluorogenic substrate, fluorescence endpoint. Fatty acid synthase (Homo sapiens), P49327. hit rate 0.67% among 360,000. AID 602261, 2012. inhibition, % at 15 µM;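 active = compounds whose normalised, plate-corrected inhibition of enzyme fluorescence in the single-dose primary screen is 50% or more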;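 also: 0% = DMSO with enzyme and 100% = substrate without enzyme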
H9c2 protect – cardioprotection against H2O2-induced cell death, primary screen, uHTS, H9c2 cells, ATPLite luminescence. hit rate 0.63% among 360,000. H9c2 cardiomyocytes, H2O2 injury protection, 2 h. protection from H2O2 cell death, % at 20 µM;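 active = compounds giving at least 50% protection of heart cells from peroxide-induced death in the single-dose screen, raw or plate-pattern-corrected value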;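 also: 0% = DMSO wells with peroxide and 100% = DMSO wells without peroxide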
m-calpain inh – inhibitors of pig calpain II, primary screen, biochemical, fluorogenic peptide substrate, 1536-well | purified calpain II, 30 min | hit rate 0.37% among 220,000 | inhibition, % at 16 µM | AID 1236, 2008;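 active = inhibition above about 50%, limit read from the data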
aDG glyco up – activators of alpha-DG glycosylation, primary screen, uHTS, Pro5-aDG cells, AlphaScreen. hit rate 0.22% among 360,000. activation, % at 10 µM. alpha-DG glycosylation AlphaScreen (IIH6); 0% Pro5, 100% B10-LARGE cell signal;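 active = activation of at least 8% versus controls, or a plate z-score of at least 8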;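 also: Pro5 are CHO cells carrying HIG-tagged alpha-DG that lacks glycosylation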
H9c2 TAG inh – inhibitors of triacylglycerol accumulation, primary screen, cell-based, uHTS, fluorescence, H9c2 | hit rate 0.66% among 230,000 | inhibition, % at 12.5 µM | H9c2 cells, Nile Red lipid (TAG) fluorescence; cells loaded with 200 µM oleic acid;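 active = pattern-corrected inhibition of lipid staining of at least 50% with the nuclear-stain viability signal not falling by more than 50%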;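 also: 0% = DMSO wells and 100% = triacsin C control wells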
FAS-TE inh conf – FAS thioesterase domain inhibitors, confirmation, biochemical, fluorescence intensity, single concentration | shares compounds with FAS TE block | recombinant FAS-TE, OMFH fluorogenic substrate | inhibition, % at 15 µM | hit rate 45% among 2,300;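 active = compounds inhibiting the enzyme by at least 50% at 15 µM in any one of the replicates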;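 also: 0% = enzyme with DMSO only and 100% = wells lacking enzyme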
An asterisk follows results filed as active; i = inactive; / = no result given.

SMILES	MIN6 prolif	FAS TE block	H9c2 protect	m-calpain inh	aDG glyco up	H9c2 TAG inh	FAS-TE inh conf
COC(=O)CC(NC(=O)Nc1ccc(C)cc1)c1cccc([N+](=O)[O-])c1 (centres undefined)	-3	53*	0	-14	0	-12	65*
CCOC1=C2[C@@H](CN(S(=O)(=O)c3ccc(C)cc3)[C@H]2c2ccccc2F)[C@H]2C(=O)N(C3CCCCC3)C(=O)[C@H]2C1	/	72*	-3	/	0	/	23
CCCCCn1c(=NC(C)=O)c(C#N)cc2c(=O)n3ccccc3nc21	0	61*	4	i	0	/	23
Cc1ccc(CC2(C)C(=O)Nc3c(Cl)cccc32)cc1 (centres undefined)	/	4	-6	/	0	-18	/
COc1cc(F)ccc1-c1csc(C(O)c2ccc(F)cc2)n1 (centres undefined)	/	11	-14	/	0	-15	/
COc1cc(C(O)c2nc(-c3ccccc3OC)cs2)ccc1F (centres undefined)	/	2	-13	/	1	-1	/
CC1(C(=O)Nc2ccc(Cl)c(Cl)c2)CCN1C(=O)CC1CCCC1 (centres undefined)	/	62*	-15	/	0	-17	54*
COc1ccccc1NC(=O)C(C)N1C(=O)C2CCCCC2C1=O (centres undefined)	0	-7	7	/	0	1	/
O=C(/C=C/c1ccccc1)NC(=S)Nc1ccccc1	-4	8	-2	/	0	/	/
CN1CCN(c2ccccc2NC(=O)c2cccc([N+](=O)[O-])c2)CC1	-1	5	-1	-3	0	6	/
COc1ccc2c(c1)C(=O)N1[C@H]3c4cc(OC)ccc4OC[C@@H]3[C@H](c3ccccc3)[C@]1(C)C(=O)N2	-6	72*	3	/	0	/	28
COc1ccc(Cc2nc3c4c(ncn3n2)Oc2ccc3ccccc3c2C4c2ccc(OC)c(OC)c2)cc1 (centres undefined)	-1	59*	-8	-1	0	/	19
COc1ccc(S(=O)(=O)N2CCOCC2)cc1NC(=O)c1sccc1C	-1	7	3	/	0	2	/
Cc1nn(-c2ccccn2)c2c1C(c1c(F)cccc1Cl)C1=C(N2)c2ccccc2C1=O (centres undefined)	2	/	/	-52	/	/	/
C[C@@H]1CN([C@H](C)CO)C(=O)c2cc(NC(=O)Nc3ccc(F)cc3)ccc2O[C@@H](C)CCCCO[C@H]1CN(C)S(=O)(=O)c1cccs1	/	81*	-12	/	-1	20	78*
O=C(CSc1nnnn1-c1ccc(C(=O)O)cc1)NC1CCCCC1	0	-5	-6	/	0	/	/
Cc1ccc2cc3cc(C(=O)N4CC(C)CC(C)C4)oc3nc2c1 (centres undefined)	0	82*	1	8	0	-9	42
CCOC(=O)N1C2=NC(C(=O)OC)=C(C(=O)OC)[C@@H]3N(C)c4ccccc4[C@]23C[C@H]1C(=O)OC	-6	-12	5	19	0	/	/
CN(CCc1ccccc1)C(=O)c1ccc(NC(=O)Cc2ccc(NC(=O)C3CCN(S(=O)(=O)c4cccc([N+](=O)[O-])c4)CC3)cc2)cc1	/	62*	-25	/	0	2	11
CCN(CC)C(=O)C1=C(C)N(Cc2ccc(F)cc2)C(=O)C(CC(=O)NC(c2ccccc2)c2ccccc2)C1 (centres undefined)	/	54*	4	/	0	14	31*
Cc1ccc(N2CC(C)Cn3c2nc2c3c(=O)n(CC(=O)OCc3ccccc3)c(=O)n2C)cc1C (centres undefined)	-4	54*	9	18	0	/	5
Cc1ccc(S(=O)(=O)N2CCN(C(=O)c3cc4c(C)nn(-c5ccccc5)c4s3)CC2)cc1	-3	62*	-6	-123	0	/	13
O=C1C=C(c2ccc(Cl)c(C(F)(F)F)c2)C[C@@H](c2ccc(Cl)cc2)C1	-7	54*	-7	/	0	5	33
CC(NC(=O)c1ccc([N+](=O)[O-])cc1Cl)C1CC2CCC1C2 (centres undefined)	-3	57*	-2	/	0	/	66*
Cc1ccc(Cc2c(-c3cccc(Br)c3)nc3c(Cl)cc(C(F)(F)F)cn23)cc1	/	16	/	/	0	/	/
SMILES	MIN6 prolif	FAS TE block	H9c2 protect	m-calpain inh	aDG glyco up	H9c2 TAG inh	FAS-TE inh conf
COc1ccc([N+](=O)[O-])cc1NC(=O)CC(c1ccccc1)c1ccccc1	-3	62*	3	2	0	/	54*
O=C1Nc2ccccc2N(O)N1c1ccc(Cl)c(Cl)c1	1	-4	0	-9	0	-2	/
O=C(C[C@H]1C[C@H](C(=O)N2CCOCC2)[C@@]2(CCC3CCCC3)c3[nH]c4cc(-c5ccco5)ccc4c3CCN2C1=O)NCCc1ccccn1	/	64*	-7	/	0	13	71*
COc1ccc(OCCCC(=O)Nc2nc(-c3ccccn3)cs2)cc1	-5	8	38	-77	2	20	/
O=c1nc(SCc2c(F)cccc2Cl)nc(-c2ccc(Cl)cc2)[nH]1	-4	57*	10	16	0	-3	17
Cc1cc(/C=N/n2c(COc3ccccc3)nc3ccccc3c2=O)c(O)c([N+](=O)[O-])c1	-6	60*	30	6	0	4	9
Cn1c(SCC(=O)N2c3ccccc3CCc3ccccc32)nnc1-c1cc2ccccc2cc1O	/	67*	-7	-44	0	19	9
COC(=O)c1cc(S(=O)(=O)N2CCCCC2)c[nH]1	4	-6	-2	/	0	/	/
C=CCNC(=S)N/N=C/c1ccc(C)cc1C	-1	7	-14	38	1	7	/
CCn1c(/C=C/c2c[nH]c3ccccc23)nc2ccccc2c1=O	-3	10	8	-3	1	-5	/
COC(CNC(=O)C1CCC(CNS(=O)(=O)c2c(C)cc(C)cc2C)CC1)OC (centres undefined)	-3	-6	3	/	0	/	/
CC(C)(C)OC(=O)NCCc1onc(-c2ccccc2F)c1C(=O)O	/	-8	5	/	0	-4	/
CC(=O)Nc1ccc(NC(=O)CS(=O)(=O)c2cn(CC(=O)N3CCCC3)c3ccccc23)cc1	-1	-6	2	/	0	-12	/
CCOC(=O)c1cnc(-n2nc(C)cc2C)nc1Nc1ccc(O)cc1	-6	-4	-27	-7	0	3	/
Cc1cc(C)c2c(=O)n3c(nc2c1)C(Cc1ccccc1)NC(=O)c1cc2ccccc2cc1-3 (centres undefined)	/	86*	-14	/	0	18	5
